Inconclusive results are not listed. Activity calls are given as the source filed them. Unless noted, calls follow the shape of the dose curve; as a rule, active = well fitted curve in the direction sought with a large enough effect in the repeat runs; inconclusive = weak or mixed curves; inactive = no such curve, though single readings can be large; an effect the other way counts as inactive or inconclusive.
Assays:
[1] = qHTS assay to test for compound auto fluorescence at 460 nm (blue) in HEK293 cell free culture (AID 720681)
In short: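 Compounds were added to cell-free DMEM with 10% FBS and fluorescence read directly. The blue channel used 405 nm excitation and 460 nm emission, with triamterene as the reference fluorophore.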

[2] = qHTS assay to test for compound auto fluorescence at 535 nm (green) in HEK293 cell free culture (AID 720682)
In short: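 Steps: dispense DMEM/10% FBS into empty wells; pin in compound or DMSO; measure fluorescence at 485/535 nm. Values are fluorescein equivalents.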

[3] = qHTS assay to test for compound auto fluorescence at 590 nm (red) in HEK293 cell free culture (AID 720683)
In short: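 Cell-free wells of DMEM with 10% FBS received compound, and intrinsic fluorescence was read at excitation/emission 540/590 nm. Values expressed as equivalence to Rose Bengal sodium.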

[4] = qHTS assay to test for compound auto fluorescence at 590 nm (red) in HepG2 cell free culture (AID 720684)
In short: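 Compound was pinned into wells holding MEM with 10% FBS and no cells, and red fluorescence was read at Ex/Em 540/590 nm. Signal is expressed as auto fluorescence equivalency relative to Rose Bengal sodium.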

[5] = qHTS assay to test for compound auto fluorescence at 460 nm (blue) in HepG2 cell free culture (AID 720685)
In short: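 Compound (23 nL) or DMSO pinned into cell-free MEM with 10% FBS; blue fluorescence read at 405/460 nm excitation/emission, expressed as auto-fluorescence equivalency to triamterene.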

[6] = qHTS assay to test for compound auto fluorescence at 535 nm (green) in HepG2 cell free culture (AID 720686)
[7] = qHTS assay to test for compound auto fluorescence at 460 nm (blue) in HepG2 cells (AID 720687)
In short: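 HepG2 cells in MEM with 10% FBS, attached overnight at 37 C, were exposed to compound or DMSO for 1 hr at 37 C, 5% CO2. Blue fluorescence was read at 405/460 nm, with triamterene as reference fluorophore.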

[8] = target: Glucocorticoid receptor (Homo sapiens) (UniProt P04150); experiment: qHTS assay to identify small molecule agonists of the glucocorticoid receptor (GR) signaling pathway (AID 720691; active = well fitted activation curve with a large enough effect in the signal ratio in the repeat runs, not every such curve was filed as active; the % refers to the signal ratio)
In short: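 Reporter read-out: fluorescence intensity following 2 h room-temperature LiveBLAzer B/G FRET substrate loading. Prior step: GR-bla HeLa cells held 4 h, then treated 18 h at 37 C.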

[9] = target: Glucocorticoid receptor (Homo sapiens) (UniProt P04150); experiment: qHTS assay to identify small molecule antagonists of the glucocorticoid receptor (GR) signaling pathway (AID 720692; active = well fitted inhibition curve with a large enough effect in the signal ratio in the repeat runs, not every such curve was filed as active; the % refers to the signal ratio)
In short: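 Dexamethasone (5 nM final) stimulated a stably integrated GRE-beta-lactamase reporter in HeLa cells during 18 h co-incubation with compounds; signal was quantified as fluorescence intensity of B/G FRET substrate after 2 h.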

[10] = qHTS assay to identify small molecule antagonists of the glucocorticoid receptor (GR) signaling pathway - cell viability counter screen (AID 720693); also: nearly all actives have a fitted effect of over 55% in size
[11] = qHTS assay for identifying genotoxic compounds that show differential cytotoxicity against isogenic chicken DT40 cell lines with known DNA damage response pathways - wild type cell line (AID 743012); also: nearly all actives have a fitted effect of over 60% in size
In short: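 Using parental DT40 (300 cells/well), compounds delivered in DMSO incubate 40 h at 37 C/5% CO2. CellTiter-Glo reagent then stands 30 min at room temperature, and luminescence gives cell viability.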

[12] = qHTS assay for identifying genotoxic compounds that show differential cytotoxicity against isogenic chicken DT40 cell lines with known DNA damage response pathways - Rev3 mutant cell line (AID 743014); also: nearly all actives have a fitted effect of over 55% in size
[13] = qHTS assay for identifying genotoxic compounds that show differential cytotoxicity against isogenic chicken DT40 cell lines with known DNA damage response pathways - Rad54/Ku70 mutant cell line (AID 743015); also: nearly all actives have a fitted effect of over 60% in size
[14] = qHTS assay to identify small molecule antagonists of the androgen receptor (AR) signaling pathway - cell viability counter screen (AID 743033; also: nearly all actives have a fitted effect of over 45% in size)
[15] = qHTS assay to identify small molecule antagonists of the androgen receptor (AR) signaling pathway using the MDA cell line - cell viability counter screen (AID 743041; also: nearly all actives have a fitted effect of over 45% in size)
In short: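 MDA-kb2 AR-luc cells (MMTV-luciferase, AR/GR responsive) treated with compounds plus R1881 agonist for 16 h at 37C. CellTiter-Fluor added at 15.5 h; fluorescence read after 30 min in the same wells.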

[16] = qHTS assay to test for compound auto fluorescence at 535 nm (green) in HEK293 cells (AID 720680)
[17] = target: Androgen receptor (Homo sapiens) (UniProt P10275); experiment: qHTS assay to identify small molecule antagonists of the androgen receptor (AR) signaling pathway (AID 743035; active = well fitted inhibition curve with a large enough effect in the signal ratio in the repeat runs, not every such curve was filed as active; the % refers to the signal ratio)
In short: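 Using qHTS, AR-UAS-bla GripTite HEK293 cells received compound, then R1881, and were cultured 16 h at 37C/5% CO2 before a 2 h room-temperature LiveBLAzer B/G FRET substrate step and fluorescence measurement.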

[18] = target: Androgen receptor (Homo sapiens) (UniProt P10275); experiment: qHTS assay to identify small molecule agonists of the androgen receptor (AR) signaling pathway (AID 743036; active = well fitted activation curve with a large enough effect in the signal ratio in the repeat runs, with a control signal flat, not every such curve was filed as active; the % refers to the signal ratio)
In short: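 Reporter line: GeneBLAzer AR-UAS-bla-GripTite (HEK293). Steps: plate cells, 4 h rest, add compounds, 16 h at 37C, add LiveBLAzer B/G substrate, 2 h at RT, read fluorescence.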

[19] = target: Androgen receptor (Homo sapiens) (UniProt P10275); experiment: qHTS assay to identify small molecule agonists of the androgen receptor (AR) signaling pathway using the MDA cell line (AID 743040; also: nearly all actives have a fitted effect of over 20% in size)
In short: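 MDA-kb2 breast carcinoma cells carrying MMTV-luciferase (responsive to AR and GR), plated 5 h then treated 16 h with compounds at 37C, 0% CO2. Read-out was ONE-Glo luminescence after 30 min at room temperature.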

[20] = target: Androgen receptor (Homo sapiens) (UniProt P10275); experiment: qHTS assay to identify small molecule antagonists of the androgen receptor (AR) signaling pathway using the MDA cell line (AID 743042; also: nearly all actives have a fitted effect of over 55% in size)
In short: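 MDA-kb2 breast carcinoma cells carrying MMTV-luciferase (AR/GR responsive) were co-treated with compounds and the agonist R1881 for 16 h at 37C. Inhibition read as ONE-Glo luminescence; CellTiter-Fluor fluorescence measured in parallel for cytotoxicity.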

Measured: Potency

Sequence of Glucocorticoid receptor (Homo sapiens) (P04150 whole entry, looked up): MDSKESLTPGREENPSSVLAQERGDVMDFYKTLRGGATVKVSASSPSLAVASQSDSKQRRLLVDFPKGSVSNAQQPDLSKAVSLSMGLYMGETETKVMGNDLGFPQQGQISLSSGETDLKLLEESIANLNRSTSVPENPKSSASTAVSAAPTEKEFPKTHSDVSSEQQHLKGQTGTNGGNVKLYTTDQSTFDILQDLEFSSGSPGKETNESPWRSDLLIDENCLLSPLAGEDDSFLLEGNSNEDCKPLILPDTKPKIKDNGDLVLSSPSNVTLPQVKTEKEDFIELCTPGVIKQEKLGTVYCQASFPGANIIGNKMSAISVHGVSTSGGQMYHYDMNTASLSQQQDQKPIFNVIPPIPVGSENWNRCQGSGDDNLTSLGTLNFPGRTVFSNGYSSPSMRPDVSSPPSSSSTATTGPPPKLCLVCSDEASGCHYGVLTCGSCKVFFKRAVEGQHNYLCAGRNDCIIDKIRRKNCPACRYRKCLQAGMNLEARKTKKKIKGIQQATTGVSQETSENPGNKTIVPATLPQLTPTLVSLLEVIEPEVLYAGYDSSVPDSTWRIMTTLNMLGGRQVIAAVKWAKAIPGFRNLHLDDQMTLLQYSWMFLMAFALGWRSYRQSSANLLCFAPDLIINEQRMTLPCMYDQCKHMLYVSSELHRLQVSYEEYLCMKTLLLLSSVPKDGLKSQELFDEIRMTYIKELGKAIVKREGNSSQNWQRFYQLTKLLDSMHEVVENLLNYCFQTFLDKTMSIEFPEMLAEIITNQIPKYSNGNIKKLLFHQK
Sequence of Androgen receptor (Homo sapiens) (P10275 whole entry, looked up): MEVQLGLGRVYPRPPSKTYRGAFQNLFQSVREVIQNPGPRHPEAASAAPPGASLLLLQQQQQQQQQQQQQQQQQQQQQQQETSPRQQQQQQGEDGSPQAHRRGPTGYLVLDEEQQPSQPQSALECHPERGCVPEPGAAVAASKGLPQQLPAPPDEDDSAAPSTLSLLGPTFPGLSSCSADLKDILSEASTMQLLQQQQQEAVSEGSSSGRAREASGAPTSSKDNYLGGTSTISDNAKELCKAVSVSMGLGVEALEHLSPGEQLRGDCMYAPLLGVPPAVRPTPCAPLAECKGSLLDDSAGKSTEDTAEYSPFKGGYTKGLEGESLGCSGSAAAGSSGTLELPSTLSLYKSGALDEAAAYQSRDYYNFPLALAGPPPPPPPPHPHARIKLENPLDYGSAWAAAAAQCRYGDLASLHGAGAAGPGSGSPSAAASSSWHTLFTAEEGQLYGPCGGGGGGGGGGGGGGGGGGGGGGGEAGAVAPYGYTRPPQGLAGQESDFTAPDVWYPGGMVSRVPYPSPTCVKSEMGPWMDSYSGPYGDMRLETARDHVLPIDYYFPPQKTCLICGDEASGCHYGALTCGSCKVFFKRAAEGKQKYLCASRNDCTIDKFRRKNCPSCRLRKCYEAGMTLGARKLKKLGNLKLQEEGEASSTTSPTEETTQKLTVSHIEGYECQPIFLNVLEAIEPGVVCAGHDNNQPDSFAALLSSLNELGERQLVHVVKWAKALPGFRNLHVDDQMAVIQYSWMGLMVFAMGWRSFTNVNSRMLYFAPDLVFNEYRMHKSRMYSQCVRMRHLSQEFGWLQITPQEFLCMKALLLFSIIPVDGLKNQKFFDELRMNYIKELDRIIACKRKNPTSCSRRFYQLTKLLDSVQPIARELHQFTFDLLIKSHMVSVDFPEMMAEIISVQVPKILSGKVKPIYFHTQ

CC1=C(O)C(=O)C(C)O1 (stereo not given)
not listed: [16] | [17] | [18] | [19] | [20]
inactive: all other assays above

CCCC(=O)OCCC(C)CCC=C(C)C (stereo not given)
inactive: [16] | [1] | [3] | [4] | [5] | [7] | [10] | [14] | [15]

O=C(CCCCC(=O)Nc1c(I)cc(I)c(C(=O)O)c1I)Nc1c(I)cc(I)c(C(=O)O)c1I
not listed: [2] | [5] | [17] | [18] | [19] | [20]
inactive: all other assays above

CC(S)C(C)S (stereo not given)
not listed: [13] | [16]
inactive: all other assays above

CO[C@@]1(NC(=O)Cc2cccs2)C(=O)N2C(C(=O)O)=C(COC(N)=O)CS[C@@H]21
inactive: [16] | [1] | [3] | [4] | [5] | [7] | [10] | [11] | [12] | [14] | [15]

CC/C(C)=N\O[Si](C)(O/N=C(\C)CC)O/N=C(\C)CC
inactive: [16] | [1] | [3] | [4] | [6] | [7] | [10] | [11] | [13] | [14] | [15]

O=C(O)c1cc2ccccc2nc1C(=O)O
not listed: [2] | [6] | [17] | [18] | [19] | [20]
inactive: all other assays above

CC(C)c1ccc(C=O)cc1
not listed: [2] | [11] | [17] | [18] | [19] | [20]
inactive: all other assays above

O=Cc1ccccc1Cl
not listed: [2] | [5] | [10] | [17] | [18] | [19] | [20]
inactive: all other assays above

CNCCS(=O)(=O)O
not listed: [2] | [12] | [13] | [17] | [18] | [19] | [20]
inactive: all other assays above

CC(O)COC(C)(C)C (stereo not given)
not listed: [2] | [9] | [12] | [17] | [18] | [19] | [20]
inactive: all other assays above

NCCOCCN
inactive: [1] | [3] | [4] | [5] | [6] | [7] | [11] | [12] | [13] | [14] | [15]

COP(=O)(O)OP(=O)(O)OC
not listed: [5] | [9] | [13] | [16] | [17] | [18] | [19] | [20]
inactive: all other assays above

Cc1ccccc1C(N)=O
not listed: [6] | [12] | [16] | [17] | [18] | [19] | [20]
inactive: all other assays above

CC(=O)CCc1ccc(OC(C)=O)cc1
not listed: [6] | [10] | [12] | [16] | [17] | [18] | [19] | [20]
inactive: all other assays above

CC1CC(=O)CC(C)(C)C1 (stereo not given)
not listed: [10] | [16] | [17] | [18] | [19] | [20]
inactive: all other assays above

CC(C)CO
not listed: [5] | [16] | [17] | [18] | [19] | [20]
inactive: all other assays above

O=C(O)CSCC(=O)NC1CCSC1=O (stereo not given)
not listed: [8] | [9] | [16] | [17]
inactive: all other assays above

COc1cc2c(cc1OC)C(=O)C(CC1CCN(Cc3ccccc3)CC1)C2 (stereo not given)
inactive: [1] | [2] | [3] | [4] | [7] | [14] | [18] | [19] | [15] | [20]

N#CCC(=O)NN
inactive: [1] | [2] | [3] | [4] | [5] | [6] | [7] | [8] | [9] | [11] | [14]

OCC1CCC(CO)CC1 (stereo not given)
not listed: [10] | [12] | [16]
inactive: all other assays above

Source: PubChem BioAssay (Tox21)
